PubChem BioAssay (NCI)
The panel holds about 83,000 compounds, 20% with a hit somewhere; the sample as a whole holds those more often.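 Plates (96-well) were seeded with cells, treated with compound at one concentration, and incubated for 48 hours before percent growth was determined.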 A number with no mark means an inactive call. Calls of active or inactive are those of the source.

System: HS 578T breast
Experiment: NCI-60 one-dose screen, 48 h (100 = growth as untreated, 0 = no growth, -100 = all killed)
Conditions: 10 µM unless noted
Description: Growth inhibition of the HS 578T human tumor cell line is measured as a screen for anti-cancer activity. Cells are grown in 96 well plates and exposed to the test compound for 48 hours. Compounds are tested at a single concentration, which is 10^-5 M for most compounds. The reported endpoint is percent growth (GI% or GIPRCNT), where numbers from 0 - 100% represent growth inhibition, and numbers from -100% - 0 represent cell death. For example, a value of 40 represents 60% growth inhibition. A value of 0 means no net growth occurred over the course of the experiment. A value of -40 indicates 40% of cells at the beginning of the experiment died by the end of the experiment. A value of -100 means all cells are dead at the end of the experiment.
NCI-60 Human Tumor Cell Lines Screen was performed using the standard one-dose NCI protocol, which is described in more detail at https://dtp.cancer.gov/discovery_development/nci-60/default.htm.
Compounds with GIPRCNT values below 10 were considered active. Activity score was based on GIPRCNT using the following formula: […]
Score is 0 for GIPRCNT values of 100 or above, 50 for GIPRCNT values of 0, and 100 for GIPRCNT values of -100.

SMILES | growth
CCOC(=O)C1=C(C)NC(=S)NC1c1ccccc1 (stereo not given) | 98.9%
CCCCCCCCCCCCCC1=NC(C)(C)CN1C(C)C | -28.1% (active)
COc1ccc(-c2cc(-c3cn(-c4cccc(Cl)c4)nc3-c3ccc(OC)cc3)[nH]c(=S)n2)cc1 | 88.7%
CCOCCNc1ccc(S(=O)(=O)c2ccc(N)cc2)cc1N | 99%
COc1cc(C2CC(c3ccc(Cl)cc3)=NN2C(C)=O)ccc1Oc1ccnc2cc(Cl)ccc12 (stereo not given) | 38.8%
Cc1ccccc1NC(=O)c1sc2nc3c(cc2c1N)C(=O)CCC3 | 25.8%
COc1cccc(/C=N\Nc2ccc([N+](=O)[O-])cn2)c1O | 63.9%
Cc1nc(N)nc2c1CCC(Nc1ccccc1)S2 (stereo not given) | 103%
O=C1Nc2ccccc2/C1=C\c1nc(C2CCN(S(=O)(=O)c3ccc(F)cc3)CC2)n2ccccc12 | 19%
ClCCn1cnc2c(SCc3ccccc3Cl)ncnc21 | 53.2%
CCCCCCCC/C=C\CCCCCCCC(=O)OCCCCCC | 105%
COc1ccc(Cl)cc1Nc1nc(C(F)(F)F)ccc1C(=O)NN | 95.8%
COc1cc2ccc(C(C)=O)cc2cc1OC | 97.1%
O=S(=O)(Cc1ccc(Cl)cc1Cl)c1ccc(Cl)cc1 | 63.3%
O=C(O/C(=C/c1ccccc1)C(F)(F)F)c1ccccc1 | 116%
NS(=O)(=O)c1ccc(CCn2c(SCC(=O)N/N=C/c3cccnc3)nc3ccccc3c2=O)cc1 | 82.7%
N/C(=N\O)c1ncc(-c2ccc(C(F)(F)F)cc2)c(NC2CCCCCC2)n1 | -43.3% [100 µM] (active)
Clc1ccc(-c2cnc3c(-c4ccnc(N5CCNCC5)c4)cnn3c2)cc1 | -32% (active)
O=C1Nc2ccc(Cl)cc2/C1=C\c1c(-c2ccc(F)cc2)nc2ccccn12 | 1% (active)
Cc1c(C(N)=O)sc2ncn(CC(=O)NN=C3CCCCC3)c(=O)c12 | 108%

SMILES | growth
COc1nccc2c(Sc3ccccc3)nc(N)nc12 | 113%
CCCCc1nc(Cl)c(C2CC(c3ccc(S(N)(=O)=O)cc3)=NN2c2ccc(C#N)cc2)[nH]1 (stereo not given) | 79.4%
O=[N+]([O-])c1ccc(Sc2nc(Cl)nc(NC3CCCC3)n2)cc1 | 11.7% [100 µM]
CCCCc1nc(Cl)c(C2CC(c3ccc(S(N)(=O)=O)cc3)=NN2c2cc(Cl)cc(Cl)c2)[nH]1 (stereo not given) | 36.9%
CC(C)CC(=O)C(CCc1ccccn1)C(C)C (stereo not given) | 97.8%
C=C1C(=O)O[C@H]2[C@H]1CC/C(COC(=O)NCc1ccc(Cn3c(=O)sn(CCCl)c3=O)cc1)=C\CC[C@@]1(C)O[C@@H]21 | 97.1%
NC(N)=N/N=C/c1cccc(Cl)c1Cl | 71.3%
CCCCCc1c(C)[nH]c(/C=C2\N=C(c3ccc[nH]3)C=C2Oc2ccc(OC)cc2)c1C | 0.631% [100 µM] (active)
CC(=O)NC1C(O[C@H]2C[C@H]3[C@@H]4CC=C5C[C@@H](O)CC[C@]5(C)[C@H]4CC[C@]3(C)[C@H]2[C@H](C)C(=O)CCC(C)C)OCC(O)C1O (stereo not given in full) | 5.84% (active)
Clc1ccccc1CNc1c2ccccc2nc2ccccc12 | 50%
CC(NC(=O)c1ccccc1)C(=O)Nc1ccccc1 (stereo not given) | 114%
CS(=O)(=O)c1ccc(Cl)c([N+](=O)[O-])c1 | 73.3%
CCCCCCCCCCCC1=NC(C)(C)CN1CC(C)O (stereo not given) | 71.6%
Cc1ccc(OC2=C(C#N)C(=N)N3C(=NN2)Sc2c(C)ccc(C)c23)cc1 | 107%
CC(=O)CC(c1ccc([N+](=O)[O-])cc1)c1c(O)c2ccccc2oc1=O (stereo not given) | 97.9%
O=C(CC(=O)c1cccc(Cl)c1)c1cccc(Cl)c1 | 73.6%
Fc1cc(-c2cnc3nonc3n2)c(Cl)cc1Cl | 111%
C[C@H](NC(=O)c1snnc1C1CC1)c1c(F)cccc1Cl | 100%
COc1cc(/C=C\c2cc(/C=C\c3ccc(O)c(OC)c3)n(C(=O)Nc3ccc(C(F)(F)F)cc3)n2)ccc1O | 51.9%
COc1cc(-c2nc(-c3ccc(-c4nc5ccc(F)cc5[nH]4)cc3)no2)cc(OC)c1OC | 30.5%
